Assay results from PubChem BioAssay (NCI).
About 83,000 compounds went through this panel and 20% of them were active in at least one assay; those are over-represented in the sample as a whole.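 48-hour exposure, single concentration, 96-well plates; percent growth endpoint where 0 means no net growth. Active: below 10.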 Unmarked numbers belong to inactive results. Activity calls are given as the source filed them.

Key:
Assay in all cases: NCI-60 one-dose screen, 48 h (100 = growth as untreated, 0 = no growth, -100 = all killed)
Settings in all cases: 10 µM unless noted
MOLT-4 leukemia = tested on: MOLT-4 leukemia
SR leukemia = tested on: SR leukemia
RPMI-8226 leukemia = tested on: RPMI-8226 leukemia
OVCAR-5 ovarian = tested on: OVCAR-5 ovarian
OVCAR-4 ovarian = tested on: OVCAR-4 ovarian
SK-OV-3 ovarian = tested on: SK-OV-3 ovarian
OVCAR-3 ovarian = tested on: OVCAR-3 ovarian
HS 578T breast = tested on: HS 578T breast
NCI/ADR-RES ovarian = tested on: NCI/ADR-RES ovarian
T-47D breast = tested on: T-47D breast
MDA-MB-435 melanoma = tested on: MDA-MB-435 melanoma
SW-620 colon = tested on: SW-620 colon
MCF7 breast = tested on: MCF7 breast
HCT-116 colon = tested on: HCT-116 colon
HCC-2998 colon = tested on: HCC-2998 colon
KM12 colon = tested on: KM12 colon
IGROV1 ovarian = tested on: IGROV1 ovarian
OVCAR-8 ovarian = tested on: OVCAR-8 ovarian
BT-549 breast = tested on: BT-549 breast

| SMILES | growth (MOLT-4 leukemia) | growth (SR leukemia) | growth (RPMI-8226 leukemia) | growth (OVCAR-5 ovarian) | growth (OVCAR-4 ovarian) | growth (SK-OV-3 ovarian) | growth (OVCAR-3 ovarian) | growth (HS 578T breast) | growth (NCI/ADR-RES ovarian) | growth (T-47D breast) | growth (MDA-MB-435 melanoma) | growth (SW-620 colon) | growth (MCF7 breast) | growth (HCT-116 colon) | growth (HCC-2998 colon) | growth (KM12 colon) | growth (IGROV1 ovarian) | growth (OVCAR-8 ovarian) | growth (BT-549 breast) |
| --- | --- | --- | --- | --- | --- | --- | --- | --- | --- | --- | --- | --- | --- | --- | --- | --- | --- | --- | --- |
| CN1C2CCC1[C@@H](COC(=O)c1ccccc1)[C@@H](O)C2 (some centres undefined) | 97.8% | 105% | 77.7% | 106% | 103% | 107% | 111% | 119% | 110% | 124% | 121% | 111% | 97.3% | 101% | 105% | 103% |  |  |  |
| CCCC[C@H]1C(=O)O[C@H](C)[C@H](NC(=O)c2cccc(NC=O)c2O)C(=O)O[C@@H](C)[C@@H]1OC(=O)CC(C)C | 31.1% | 49.4% | 18.2% | -27.7% (active) |  | 68% | 43.4% | -18.5% (active) | 1.1% (active) | 27.9% | 39% | 59% | 38.3% | 20.8% | 56.6% | 41.9% | 55.6% |  |  |
| O=NN(c1ccccc1)c1ccccc1 | 114% | 99.5% |  | 107% | 110% | 105% | 102% | 107% | 100% | 107% | 105% | 102% | 99.8% | 95.4% | 101% | 102% |  | 102% | 122% |
| CN1CCC2(CC1)C(C#N)C(=O)NC(=O)C2C#N (centres undefined) | 100% | 86.5% |  | 104% | 97.3% | 110% | 117% | 113% | 113% | 107% | 97.6% | 108% | 88.6% | 93.3% | 112% | 126% | 123% | 99% |  |
| Cc1c2ccncc2c(C)c2c1[nH]c1ccccc12 | -24.4% (active) | -12.8% (active) |  | -90.8% (active) | -29.7% (active) | -4.52% (active) | -86% (active) | -47.3% (active) | -46.9% (active) | -56.1% (active) | -89.6% (active) | -64.1% (active) | -15.9% (active) | -57% (active) | -96.8% (active) | -69.3% (active) | -66.2% (active) | -14.2% (active) |  |
| CC1OC(=O)C(C(C)C)NC(=O)C(C(C)C)OC(=O)C(C(C)C)NC(=O)C(C)OC(=O)C(C(C)C)NC(=O)C(C(C)C)OC(=O)C(C(C)C)NC(=O)C(C)OC(=O)C(C(C)C)NC(=O)C(C(C)C)OC(=O)C(C(C)C)NC1=O (centres undefined) | -26.4% (active) | -14.6% (active) | -23.2% (active) | -39.6% (active) |  | -13.3% (active) | -18.9% (active) | -63.9% (active) | 0.571% (active) | -15.2% (active) | 3.94% (active) | 3.61% (active) | -31.7% (active) | -69% (active) | -16.5% (active) | 0.9% (active) | -25% (active) |  | -42.5% (active) |
| CC(C)COC(=O)Cc1ccccc1 | 103% | 100% |  | 106% | 105% | 105% | 111% | 102% | 110% |  | 106% |  | 106% | 105% | 107% | 105% | 109% | 110% | 108% |
| Cc1cc[c-]cc1.Fc1c[c-]c(-c2ccccn2)c(F)c1.N#CCC[PH+](CCC#N)c1ccccc1.[Pt+2] | 5.29% (active) | 7.03% (active) |  | 64.9% | 42.1% | 108% | 28.5% | 40.6% | 55.3% | 29.1% | 30.9% | 6.78% (active) | 20.8% | 19.1% | 82.4% | 74.1% | 30.2% | 40.7% | 55.7% |
| CC[PH+](CC)CC.O=COC1OC([S-])C(OC=O)C(OC=O)C1OC=O.[Au+] (centres undefined) | -29.1% (active) | -18.4% (active) |  | -98.5% (active) | -89.8% (active) | -45.5% (active) | -91.8% (active) | 14.5% | 18.7% | -82.7% (active) | -72.2% (active) | -76.3% (active) | -69.2% (active) | -50.3% (active) | -90% (active) | -78.9% (active) | -78.3% (active) | 1.43% (active) | -80.8% (active) |
| N#Cc1ccc(Cl)cc1 | 92.5% | 87% |  | 109% | 115% | 109% | 114% |  | 113% | 104% | 117% | 103% | 103% | 114% | 123% | 115% | 104% | 109% |  |
| CO[C@@H]([CH2][Hg][O]C(=O)c1ccccc1)[C@@H]([CH2][Hg][O]C(=O)c1ccccc1)OC | 27.4% | 50.2% |  | 111% | 93.8% | 73.2% | -92.8% (active) | 113% | 105% |  | 104% |  | 46.4% | -60.5% (active) | 118% | 101% | 96.4% | 83.8% | 110% |
| Cc1cc2c(cc1-c1ccnc(/C=C/C(=O)O)c1)C(C)(C)CCC2(C)C | 91.9% | 77.9% |  | 100% | 104% | 98.1% | 82.8% | 59.6% | 87.8% | 92.4% | 92.5% | 95.9% | 56% | 75.1% | 103% | 86.3% | 100% | 79% | 64.5% |
| O=C(O)C(Br)CBr (centres undefined) | 87.7% | 99% |  | 117% | 97.1% | 101% | 106% | 111% | 101% | 89.6% | 103% | 105% | 87.9% | 94.8% |  | 104% | 104% | 92.9% | 100% |
| c1ccc2c(c1)O[As](O[As]1Oc3ccccc3O1)O2 | 19.2% | 2.68% (active) |  | 40.6% | 40.3% | 75.6% | 14.2% | 38.8% | 50.1% | 14.3% | 41.2% | 25.5% | 12.7% | 43.1% | 65.8% | 69.8% | 6.22% (active) | 23.3% |  |
| COCC1OC2OC3C(COC)OC(OC4C(COC)OC(OC5C(COC)OC(OC6C(COC)OC(OC7C(COC)OC(OC8C(COC)OC(OC1C(O)C2O)C(O)C8O)C(O)C7O)C(O)C6O)C(O)C5O)C(O)C4O)C(O)C3O (centres undefined) (tested in a mixture with another compound) | 99.6% | 91.3% |  | 104% | 111% | 117% | 119% | 105% | 127% | 113% | 117% | 109% | 101% | 120% | 89.4% | 109% | 184% | 114% |  |
| O=[N+]([O-])c1ccc(CI)cc1 | 14.7% | 34.4% |  | 96.8% | 102% |  |  | 111% | 70.9% | 73.3% | 90.4% | 26.4% | 21.7% | 1.59% (active) | 108% | 106% | 115% | 84.4% | 98.6% |
